Measurements published in PubChem BioAssay AID662 (National Center for Advancing Translational Sciences (NCATS), 2007).
In all, about 71,000 compounds went through this assay and about 1,800 (2.5%) were called active. Inconclusive results (about 26%) are left out. The list comes from a sample in which actives are over-represented; it also holds similar structures and randomly drawn compounds. Values without a mark were called inactive. Calls follow the shape of the dose curve; as a rule, active = well fitted activation curve with a large enough effect in the signal ratio, with a control signal flat (not every such curve was filed as active); inconclusive = small, poorly fitted or top-dose-only effect, or effect the other way, or a change in a side signal; inactive = flat fitted curve, though single readings scatter; the % refers to the signal ratio.

assay: Cell signaling CRE-BLA (Fsk stim); settings: CHO CRE-bla reporter (cAMP response element driving beta-lactamase), forskolin EC10, beta-lactamase ratio; series mostly up to 38.2 µM; activity change, negative = inhibition: at the top concentration; as to activity change, negative = inhibition: % of control where 0% means no effect
How it was run: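 CRE-bla CHO cells stimulated with EC10 NKH 477 (water-soluble forskolin) and compound titrations, 3 h at 37C; beta-lactamase read with CCF4 after 2 h at room temperature. Activity from 460/530 nm emission ratio, AC50 values for positive or negative modulation.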
Potency is read from the fitted curve at half-maximal effect.

Compound | activity change, negative = inhibition | Potency
COc1ccc(CCN=C2SCC(=O)N2C)cc1OC | 9.19% | 
CC(C)CCNc1nc(N2CCCC2)c2c(c1C#N)CCN(C)C2 | -7.41% | 
O=c1c2[nH]c3ccc(Cl)cc3c2ncn1Cc1ccccn1 |  | 3.98 µM (active)
CCCc1cc(=O)[nH]c(SCC(=O)OCc2ccccc2)n1 | -2.25% | 
Cc1cnc(CNc2nc(-c3cccnc3)nc3ccccc23)cn1 |  | 12.6 µM (active)
CSc1nnc2c(n1)OC(c1cn(C)c3ccccc13)N(C(C)=O)c1ccccc1-2 (centres undefined) | 2.27% [at 7.6 µM] | 
Cc1nn(-c2ccccc2)c2sc(C(=O)N(Cc3ccco3)C(C)C(=O)NC(C)(C)C)cc12 (centres undefined) |  | 1.58 µM (active)
C=C(C)Cn1c(SCC(=O)NCc2ccco2)nc2sc3c(c2c1=O)CCC3 | 6.87% | 
COc1ccccc1NC(=O)C1=C(C)NC2=C(C(=O)CCC2)C1c1ccc(C)o1 (centres undefined) | -1.9% | 
CCN1C(=O)c2cccc3c(N)ccc1c23 |  | 10 µM (active)
CC1COC2C(O1)N(S(C)(=O)=O)CCN2S(C)(=O)=O (centres undefined) | -1.89% | 
CCOc1ccc2cc(C#N)c(SCC(=O)OC)nc2c1 | -0.598% | 
COc1ccc(N)c(OC)c1 | 8.82% | 
COc1cccc(Cn2c(=O)c(C)nc3cnc(Oc4ccccc4)nc32)c1 |  | 10 µM (active)
COc1ccccc1N1CCN(C(=O)c2cn(-c3ccccc3)nc2-c2cccnc2)CC1 | -9.11% | 
CCCCNC(=O)CSc1nccn1Cc1ccccc1 | -2.35% | 
CC(C)C[C@@H](CC(=O)N[C@@H](CCC(=O)O)CC(=O)O)NC(=O)[C@@H]1CCCC[C@H]1NC(=O)C[C@@H](NC(=O)C[C@H](Cc1c[nH]c2ccccc12)NC(=O)[C@@H]1CCCC[C@H]1N)C(C)C | -15.3% | 
Cc1cccc(C(=O)O)c1 | -9.1% | 
CS(=O)(=O)N(CC(=O)N1CCN(Cc2ccc3c(c2)OCO3)CC1)c1ccc2c(c1)OCO2 | -2.17% | 
CCCC(C(=O)N1CCOCC1)N1C(=O)C2C3C=CC(C3)C2C1=O (centres undefined) | 0.508% | 
CCOc1ccc2nc(N3CCCN(C(=O)Nc4ccccc4C)CC3)c(C#N)cc2c1 | 4.72% | 
CC(C)OC(=O)CN1C(=O)c2ccccc2C1=O | -2.74% | 
c1cnn(-c2cc(N3CCOCC3)ncn2)c1 | 17.7% | 
O=C(CCCOc1ccccc1)Nc1cccc(C(=O)O)c1 | -1.76% | 
COC(=O)Nc1nc2ccc(Sc3ccccc3)cc2[nH]1 |  | 2.51 µM (active)
COCC(C)N=CC1=C(O)CC(C)(C)CC1=O (centres undefined) | 4.27% | 
CCn1cc(C(=O)NCc2ccc3c(c2)OCO3)c2cc(OC)c(OC)cc2c1=O |  | 2 µM (active)

Compound | activity change, negative = inhibition | Potency
Oc1c(C(c2cccs2)N2CCN(c3ccc(F)cc3)CC2)sc2ncnn12 (centres undefined) | 10.8% | 
O=c1c2ccccc2nc(CSc2nnnn2-c2ccccc2)n1-c1ccccc1 | -0.982% | 
Cc1cc(C)cc(N)c1 | -7.14% | 
CCn1c(=N)c(S(=O)(=O)c2ccc(F)cc2)cc2c(=O)n3ccccc3nc21 |  | 2 µM (active)
CCN(CC)S(=O)(=O)N1CCC(C(=O)NC(C)CCc2ccccc2)CC1 (centres undefined) | -6.97% | 
Cc1nn2c3ccccc3nc2n(C)c1=O | -1.15% | 
c1ccc(-c2oc3ncnc(N4CCOCC4)c3c2-c2ccccc2)cc1 | 6.93% | 
CCSc1nc(C)nc2c1oc1ccccc12 |  | 12.6 µM (active)
COc1ccc(OC)c2[nH]c(=O)c(CCNC(=O)C(C)(C)C)cc12 | 11.6% | 
COc1ccccc1-n1c(CNC(=O)c2ccccc2)nnc1SCC(=O)Nc1nnc(C)s1 | -0.00921% | 
COC(=O)C1C(=O)CC(C)(O)C(C(=O)OC)C1c1ccc2c(c1)OCO2 (centres undefined) | -1.98% | 
CCCOC(=O)Nc1ccccc1C(N)=O | 3.03% | 
O=C(Nc1ccccc1N1CCCCC1)c1ccc2nccnc2c1 |  | 10 µM (active)
O=C(Nc1cccnc1)c1ccc2c(c1)OCO2 | 1.51% | 
CCOc1cccc(-n2nnnc2-c2ccc(OC)cc2)c1 |  | 12.6 µM (active)
CCn1cc(C(=O)N2CCN(C3CCCCC3)CC2)c2cc(OC)c(OC)cc2c1=O |  | 10 µM (active)
Cn1c(=O)n(C)c2cc(CNc3ccc(N4CCOCC4)c(C(=O)O)c3)ccc21 | -4.36% | 
CCCC[C@@H]1C[C@H]1C(NC(=O)c1ccc(-c2ccccc2)cc1)c1ccc(-c2ccccc2)cc1 (some centres undefined) | 2.34% | 
COc1ccc(-n2c(SC)nc(O)cc2=O)cc1 | -26.5% [at 7.6 µM] | 
COC(=O)[C@H]1C[C@@H]1[C@H](NC(=O)Oc1ccc(F)cc1)c1ccccc1 | 1.37% | 
COCC(C)n1c(SCc2ccc(C(=O)OC)o2)nc2ccccc2c1=O (centres undefined) |  | 10 µM (active)
C#CCCCCCCCCCCCCCCCC(=O)O | -5.11% | 
COc1cccc(-n2c(Cc3cc(=O)[nH]c(=O)[nH]3)nnc2SCC(=O)Nc2ccccc2)c1 | 0.481% | 
Cc1ccc2nc(-c3ccccc3)cc(C(=O)O)c2c1 | -5.73% | 
O=C(NCc1ccccc1)[C@H]1C[C@@H]1[C@H](NP(=O)(c1ccccc1)c1ccccc1)c1ccccc1 | -24.2% | 
COc1cccc(Nc2ncc3ncc(=O)n(C4CC4)c3n2)c1 | 5.13% | 
c1ccc(CNc2ncncc2-c2cccnc2)cc1 | 2.99% | 
